Laboratory results reported in PubChem BioAssay AID1159580 (chemical genetic matrix, 2015).
In all, about 5,500 compounds went through this assay and about 2,000 (36%) were called active. Roughly 18% stayed inconclusive and do not appear here. No stated cut-off is given here; in the data, active means normalized growth mostly below about 0.91 (no sharp cut-off); inconclusive means no clear call, values can overlap the other calls; inactive means mostly above about 0.92. The list shows a part of the results.

Assay: chemical genetic growth profiling, strain panel (AID 1159580);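 further: tested at 20 µM; growth read once vehicle control cultures reached saturation at 30 °C; 1 = growth at the plate median or of vehicle wells; lower values mean less growth of the strain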
Conditions: S. cerevisiae deletion strains, growth OD
[1] = locus YAL040C, strain CLN3, active compounds read low
[2] = locus YER002W, strain NOP16, active compounds read low
[3] = locus YJR075W, strain HOC1, active compounds read low
[4] = locus YNL128W, strain TEP1, active compounds read low
[5] = locus YNL197C, strain WHI3, active compounds read low
[6] = locus YNL224C, strain SQS1, active compounds read low
[7] = locus YOR083W, strain WHI5 (second series), active compounds read low

Measured: normalized growth

NCC(O)c1cc(O)c(O)cc1F (stereo unspecified)
inactive: [1] 1 | locus YDR150W, strain NUM1, active compounds read low 1.02 | [2] 1.01 | [3] 1.03 | [4] 1.03 | locus YNL153C, strain GIM3, active compounds read low 1.01 | locus YNL175C, strain NOP13, active compounds read low 0.978 | [5] 0.994 | [6] 1.01 | [7] 1.04 | locus YPL241C, strain CIN2, active compounds read low 1.01

NC(Cc1cc(O)c(O)cc1O)C(=O)O (stereo unspecified)
inactive: [1] 1 | locus YCL061C, strain MRC1 (second series), active compounds read low 0.967 | locus YDR363W, strain ESC2, active compounds read low 0.977 | [2] 1.01 | locus YGR078C, strain PAC10, active compounds read low 0.979 | [3] 0.956 | [4] 0.976 | [5] 0.98 | [6] 1.03 | locus YNL322C, strain KRE1, active compounds read low 0.942 | [7] 1.01

NCCc1cc(O)c(O)cc1O
inactive: locus YAL026C, strain drs2, active compounds read low 0.924 | locus YAL030W, strain snc1, active compounds read low 0.938 | locus YBL061C, strain skt5, active compounds read low 0.948 | locus YBR009C, strain hhf1, active compounds read low 0.963 | locus YBR023C, strain chs3, active compounds read low 0.94 | locus YBR171W, strain sec66, active compounds read low 0.983 | locus YBR279W, strain paf1, active compounds read low 0.948 | locus YCL011C, strain gbp2, active compounds read low 0.96 | locus YCL016C, strain dcc1, active compounds read low 0.962 | locus YCL061C, strain MRC1, active compounds read low 0.934 | locus YCL069W, strain vba3, active compounds read low 0.966 | locus YCR088W, strain abp1, active compounds read low 0.999 | locus YDL005C, strain med2, active compounds read low 1.01 | locus YDL040C, strain nat1, active compounds read low 0.995 | locus YDR001C, strain nth1, active compounds read low 1 | locus YDR137W, strain rgp1, active compounds read low 0.993 | locus YDR159W, strain sac3, active compounds read low 1.02 | locus YDR195W, strain ref2 0.97 | locus YDR297W, strain sur2, active compounds read low 0.941 | locus YDR334W, strain swr1, active compounds read low 0.951 | locus YDR335W, strain msn5, active compounds read low 0.924 | locus YDR392W, strain spt3, active compounds read low 0.882 | locus YEL037C, strain rad23, active compounds read low 0.964 | locus YEL061C, strain CIN8 (second series), active compounds read low 0.987 | locus YER016W, strain bim1, active compounds read low 0.967 | locus YER111C, strain swi4, active compounds read low 0.966 | locus YFR010W, strain ubp6, active compounds read low 0.921 | locus YGL167C, strain pmr1, active compounds read low 0.976 | locus YGL227W, strain vid30, active compounds read low 1.01 | locus YGL240W, strain doc1, active compounds read low 0.917 | locus YGL253W, strain hxk2, active compounds read low 0.963 | locus YHR013C, strain ard1, active compounds read low 0.954 | locus YHR030C, strain SLT2, active compounds read low 0.975 | locus YHR079C, strain IRE1, active compounds read low 0.938 | locus YHR142W, strain chs7, active compounds read low 0.949 | locus YJL092W, strain hpr5, active compounds read low 0.953 | locus YJL095W, strain BCK1 (second series), active compounds read low 0.964 | locus YJL095W, strain BCK1, active compounds read low 0.989 | locus YJL115W, strain asf1, active compounds read low 0.984 | locus YJL129C, strain trk1, active compounds read low 1.09 | locus YJL154C, strain vps35, active compounds read low 1.01 | locus YJR066W, strain TOR1, active compounds read low 0.919 | locus YKL160W, strain elf1, active compounds read low 0.945 | locus YKR026C, strain gcn3, active compounds read low 0.997 | locus YKR091W, strain srl3, active compounds read low 1 | locus YLL001W, strain dnm1, active compounds read low 0.921 | locus YLL026W, active compounds read low 0.933 | locus YLL041C, strain sdh2, active compounds read low 1.01 | locus YLR027C, strain aat2, active compounds read low 0.931 | locus YLR113W, strain HOG1, active compounds read low 1 | locus YLR221C, strain rsa3, active compounds read low 0.939 | locus YLR258W, strain gsy2, active compounds read low 0.964 | locus YLR262C, strain YPT6 (second series), active compounds read low 0.901 | locus YLR320W, strain mms22, active compounds read low 0.884 | locus YLR357W, strain rsc2, active compounds read low 0.901 | locus YLR370C, strain arc18, active compounds read low 0.931 | locus YLR384C, strain iki3, active compounds read low 0.981 | locus YML120C, strain ndi1, active compounds read low 0.95 | locus YMR125W, strain sto1, active compounds read low 1.01 | locus YMR129W, active compounds read low 0.991 | locus YMR205C, strain PFK2, active compounds read low 0.943 | locus YMR231W, strain pep5, active compounds read low 0.98 | locus YNL071W, strain lat1, active compounds read low 0.952 | locus YNL183C, strain NPR1, active compounds read low 0.956 | locus YNL322C, strain KRE1 (second series), active compounds read low 0.995 | locus YNR049C, strain mso1, active compounds read low 0.987 | locus YOR001W, strain rrp6, active compounds read low 0.934 | locus YOR070C, strain gyp1, active compounds read low 0.965 | locus YOR080W, strain dia2, active compounds read low 0.937 | locus YOR083W, strain WHI5, active compounds read low 0.896 | locus YOR231W, strain MKK1, active compounds read low 0.994 | locus YOR265W, strain rbl2, active compounds read low 0.966 | locus YOR270C, strain vph1, active compounds read low 0.951 | locus YOR290C, strain snf2, active compounds read low 0.948 | locus YPL078C, strain atp4, active compounds read low 0.931 | locus YPL240C, strain hsp82, active compounds read low 0.985 | locus YPL256C, strain CLN2, active compounds read low 0.971
active: locus YAL021C, strain ccr4, active compounds read low 0.856 | locus YBR231C, strain swc5, active compounds read low 0.884 | locus YDR069C, strain doa4, active compounds read low 0.833 | locus YEL003W, strain gim4, active compounds read low 0.908 | locus YER015W, strain faa2, active compounds read low 0.887 | locus YER155C, strain BEM2 (second series), active compounds read low 0.847 | locus YGL173C, strain kem1, active compounds read low 0.838 | locus YHR027C, strain rpn1, active compounds read low 0.9 | locus YJL164C, strain tpk1, active compounds read low 0.914 | locus YJL166W, strain qcr8, active compounds read low 0.877 | locus YLR342W, strain FKS1, active compounds read low 0.861 | locus YMR058W, strain fet3, active compounds read low 0.697 | locus YNL209W, strain ssb2, active compounds read low 0.899 | locus YNL248C, strain rpa49, active compounds read low 0.807 | locus YOR106W, strain vam3, active compounds read low 0.805 | locus YPL051W, strain arl3, active compounds read low 0.854 | locus YPL106C, strain sse1, active compounds read low 0.847
